Compound activity from PubChem BioAssay.
VCAM1 TNFa inh: reduces TNF alpha induced VCAM1 expression in HUVEC. HUVEC TNFa-induced VCAM-1 immunofluorescence, high-content imaging. inhibition, % at 2 µM. 95,000 tested, 0.48% active. AID 802;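 active = inhibition above the batch mean plus 3 SD, with images confirmed as a hit by eye, cut at about 37% in these data; inconclusive = inhibition above that limit but hit not confirmed in images; inactive = inhibition not above that limit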
F-actin modifier: modifiers of cytoskeleton assembly; HUVEC TNFa F-actin phalloidin imaging, high content; inhibition, % at 2 µM; 91,000 tested, 0.18% active; AID 836;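 active = inhibition above the batch mean plus 3 SD and confirmed as a hit by visual image inspection, cut at about 30% in these data, passing the limit was not always enough; inconclusive = above the inhibition threshold but rejected on visual inspection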
E-sel TNF inh: blocks E-selectin expression induced by TNF alpha; HUVEC TNFa-induced E-selectin immunofluorescence, high content; inhibition, % at 2 µM; 120,000 tested, 0.71% active; AID 1246;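 active = inhibition above the batch mean plus 3 SD, and confirmed as a hit on visual image review, cut at about 43% in these data; inconclusive = passes the inhibition cutoff but fails visual image review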
HUVEC tox TNFa: HUVEC cytotoxicity counter-screen, TNF alpha stimulated | HUVEC TNFalpha-stimulated, Hoechst cell count, imaging | 93,000 tested, 0.17% active | cell count reduction, % at 2 µM | AID 848;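 active = cell count reduction exceeding the screen mean by over 5 SD, scaled to untreated wells per plate, cut at about 78% in these data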;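 also: cells counted after 24 h of TNF alpha exposure following the 1 h pretreatment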
Large screens that a line does not name were inactive. Compounds with a hit are over-represented: about 1.1% of the library has one in this group of screens.

CCC(=O)N1c2ccc(S(=O)(=O)CCC(=O)NC3CCCC3)cc2CC1C (stereo not given)	none
O=C1N(Cc2cccc(Cl)c2)C[C@@H]2C[C@@H](c3ccc4nonc4c3)N3CCC[C@@]123	none (no result: VCAM1 TNFa inh, F-actin modifier, HUVEC tox TNFa)
CC(NC(=O)COc1ccccc1F)C1CC2CCC1C2 (stereo not given)	none (no result: VCAM1 TNFa inh, F-actin modifier, HUVEC tox TNFa)
NC(=O)C1CCN(S(=O)(=O)c2cccc(C(=O)O)c2)CC1	none
CN1CCN(C(=O)CSc2ccc(C(F)(F)F)cc2[N+](=O)[O-])CC1	none (no result: VCAM1 TNFa inh, F-actin modifier, HUVEC tox TNFa)
O=C(CCc1ccccc1)Nc1ncc2c(n1)CCCC2=O	E-sel TNF inh 72
O=C(Nc1scc(-c2ccc(F)cc2)c1C(=O)O)c1ccco1	none
CCCOC(=O)C1=C(C)NC2=C(C(=O)CC(C)(C)C2)C1c1ccc(N(C)C)cc1 (stereo not given)	none
CC(C)N(Cc1nc(-c2ccccc2)no1)C(=O)c1ccc2c(c1)OCO2	none
COc1cc(C(=O)OCCNC(=O)c2ccncc2)cc(OC)c1OC	E-sel TNF inh 62 (no result: VCAM1 TNFa inh, F-actin modifier, HUVEC tox TNFa)
COCCOC(=O)c1c(NC(=O)CN2CCOCC2)sc(C(N)=O)c1C	E-sel TNF inh 72
O=C(CSC1CC(=O)N(c2ccc(C(=O)O)cc2)C1=O)Nc1ccc(Cl)cc1 (stereo not given)	none (no result: VCAM1 TNFa inh, F-actin modifier, HUVEC tox TNFa)
C=CCNC(=O)C1CC(=O)N(c2ccc(OCC(=O)Nc3cccc(OC)c3)cc2)C1 (stereo not given)	F-actin modifier 52
COc1ccc(OC)c(N(CC(=O)Nc2ccccc2)S(C)(=O)=O)c1	F-actin modifier 42 (no result: E-sel TNF inh)
O=C(NC1CCCCC1)C(c1cccs1)N(Cc1cccs1)C(=O)c1ccco1 (stereo not given)	none
CCN=c1sc2ccccc2n1CC(O)COc1ccccc1 (stereo not given)	none
COc1ccccc1N1CCN(c2cc(C)nc3nc(C)nn23)CC1	none (no result: VCAM1 TNFa inh, F-actin modifier, HUVEC tox TNFa)
CC(=O)c1cc(C#N)c(SCc2ccc([N+](=O)[O-])cc2)nc1C	none (no result: VCAM1 TNFa inh, F-actin modifier, HUVEC tox TNFa)
CCOC(=O)c1cc(=O)n(Cc2ccccc2C)c2ccccc12	VCAM1 TNFa inh 86, F-actin modifier 33
CCC(=O)N1c2ccc(S(=O)(=O)CCC(=O)N3CCn4c3nc3ccccc34)cc2CC1C (stereo not given)	VCAM1 TNFa inh 83, HUVEC tox TNFa 84
COc1ccc(N(CC(=O)Nc2ccc3c(c2)OCCO3)S(C)(=O)=O)c(OC)c1	none (no result: VCAM1 TNFa inh, F-actin modifier, HUVEC tox TNFa)
C=CCNC(=O)C1CC(=O)N(c2ccc(OCC(=O)Nc3ccc(Cl)c(C(F)(F)F)c3)cc2)C1 (stereo not given)	none
CC(C)NC(=S)N1CCN(S(=O)(=O)c2cccc(C(F)(F)F)c2)CC1	none (no result: VCAM1 TNFa inh, F-actin modifier, HUVEC tox TNFa)
COc1ccc(N(CC(=O)Nc2ccc3c(c2)OCO3)S(C)(=O)=O)c(OC)c1	E-sel TNF inh 64
COC(=O)c1c(-c2ccccc2)csc1NC(=O)c1ccco1	E-sel TNF inh 71
CNc1nc(C)cc(C)c1S(=O)(=O)c1ccc(C)cc1	none
CCOc1ccc2[nH]c(C)c(CN3CCOCC3)c(=O)c2c1	F-actin modifier 76 (no result: E-sel TNF inh)
Cc1ccc(-c2cc(NC(=O)CCl)n(-c3ccccc3)n2)cc1	E-sel TNF inh 85.7
CN=c1sc2ccccc2n1CC(O)COc1ccccc1 (stereo not given)	VCAM1 TNFa inh 75.0 (no result: E-sel TNF inh)
Cc1[nH]c2ccc(Br)cc2c(=O)c1CN1CCOCC1	none
Cn1cccc1C(=O)OCC(=O)Nc1cc(C(C)(C)C)nn1-c1ccccc1	F-actin modifier 72.5
Cc1ccc(S(=O)(=O)N2CCN(C(=O)C3COc4ccccc4O3)CC2)cc1C (stereo not given)	E-sel TNF inh 79
CCCCc1ccc(NC(=S)Nc2ccc(Cl)c(S(=O)(=O)N(C)C)c2)cc1	none (no result: VCAM1 TNFa inh, F-actin modifier, HUVEC tox TNFa)
Cc1cnc(NC(=O)c2ccco2)s1	HUVEC tox TNFa 89 (no result: E-sel TNF inh)
COc1ccc(C)cc1-n1nnnc1SCC(=O)Nc1cc(C)on1	none (no result: VCAM1 TNFa inh, F-actin modifier, HUVEC tox TNFa)
CCN(CC)c1ccc(C2C(C(=O)OCCOC)=C(C)NC3=C2C(=O)CC(C)(C)C3)cc1 (stereo not given)	E-sel TNF inh 61
N=c1c2c(-c3ccccc3)c(-c3ccccc3)n(Cc3ccccc3)c2ncn1CCCn1ccnc1	VCAM1 TNFa inh 73
COc1ccc2nc(NC(=O)CSC3=NCCS3)sc2c1	E-sel TNF inh 100
CCCCS(=O)(=O)/C=C\C1C2C=CC(C2)C1S(=O)(=O)CCCC (stereo not given)	none
O=C(NCc1nc(-c2ccccc2)no1)c1ccc2c(c1)OCO2	E-sel TNF inh 100
O=C1c2oc3ccccc3c(=O)c2C(c2cccc(O)c2)N1CCCN1CCOCC1 (stereo not given)	none
O=C(Nc1ccccc1-c1ccccc1)c1ccc(NC(=O)c2ccco2)cc1	none
Cc1ccc(C)c2c3c([nH]c12)-c1nonc1CC3	none
C#CC(=O)N(c1cccc(OC)c1)C(C(=O)NC1CCCC1)c1cccs1 (stereo not given)	VCAM1 TNFa inh inconclusive, E-sel TNF inh 99
O=C(NNC(=O)c1ccccc1-n1cccc1)c1ccc(Cl)cc1	E-sel TNF inh 54 (no result: F-actin modifier)
O=C(CC1CCCC1)Nc1ccc2c(c1)CCC2	none
COc1ccc(C)cc1-n1nnnc1SCC(=O)Nc1cccnc1Cl	E-sel TNF inh 78 (no result: VCAM1 TNFa inh, F-actin modifier, HUVEC tox TNFa)
CCCNC(=O)C1CCN(S(=O)(=O)c2c(C)noc2/C=C\c2ccc(OC)cc2)CC1	E-sel TNF inh 76
CC(C)NC(=O)CN1CCC(c2ccccc2)C(O)C1 (stereo not given)	none (no result: VCAM1 TNFa inh, F-actin modifier, HUVEC tox TNFa)
CCOC(=O)c1c(NC(=O)CN2CCOCC2)sc(C(=O)NC)c1C	none
COc1cccc(CNC(=O)C2CCN(S(=O)(=O)N3CCCCC3)CC2)c1	none
Clc1ccc(C(c2nnnn2CCc2ccccc2)N2CCSCC2)cc1 (stereo not given)	none
CCCCS(=O)(=O)/C=C\C=C/S(=O)(=O)CCCC	VCAM1 TNFa inh 86 (no result: E-sel TNF inh)
CSc1nc(=O)n2cc(C)ccc2n1	E-sel TNF inh 64.3 (no result: VCAM1 TNFa inh, F-actin modifier, HUVEC tox TNFa)
CCC(=O)Nc1cccc(C(=O)/C=C/c2cc(Br)ccc2OC)c1	VCAM1 TNFa inh 69
COCCN1CN(S(=O)(=O)c2ccccc2)c2nc3ccccc3nc21	E-sel TNF inh 63 (no result: VCAM1 TNFa inh, F-actin modifier, HUVEC tox TNFa)
O=C1c2oc3ccccc3c(=O)c2C(c2cccc(F)c2)N1CCCO (stereo not given)	F-actin modifier 67
O=C(NC1CCCCC1)C(c1cccs1)N(C(=O)c1ccco1)c1ccc2c(c1)OCCO2 (stereo not given)	E-sel TNF inh 60
Cc1ccccc1CSc1n[nH]c(NS(=O)(=O)c2ccccc2)n1	none
C/C(=N\O)c1ccc2c3ccccc3n(C)c2c1	VCAM1 TNFa inh 41 (no result: E-sel TNF inh)
CCOc1ccc2nc(NC(=O)CSC3=NCCS3)sc2c1	none
COc1ccc(OC)c(NS(=O)(=O)c2ccc(N3CCCC3=O)cc2)c1	VCAM1 TNFa inh 41 (no result: E-sel TNF inh)
Cc1csc(N(C(=O)c2ccccc2F)c2ccccc2)n1	none (no result: VCAM1 TNFa inh, F-actin modifier, HUVEC tox TNFa)
O=c1ccc(Oc2nc(N3CCOCC3)nc(N3CCOCC3)n2)nn1-c1ccccc1	VCAM1 TNFa inh 99, HUVEC tox TNFa 90
Cc1nc2sc(C(c3ccc(Cl)cc3)N3CC(C)OC(C)C3)c(O)n2n1 (stereo not given)	VCAM1 TNFa inh 36
COC(=O)N1[C@H](C)C=C[C@]1(Cc1ccccc1)C(=O)O	E-sel TNF inh 96 (no result: VCAM1 TNFa inh, F-actin modifier, HUVEC tox TNFa)
CN(CC(=O)Nc1ccc(Cl)cc1)c1ccc(S(=O)(=O)N2CCCCC2)cc1[N+](=O)[O-]	E-sel TNF inh 62 (no result: VCAM1 TNFa inh, F-actin modifier, HUVEC tox TNFa)
